Several values for one entry are separate records, joined by “and”; a condition that tells them apart may be missing. Identical values can stand only once. Screen size: about 290,000 compounds; about 3,000 (1%) were called active. This is one part of a sample in which actives are shown more often than they occur. Values without a mark were called inactive. Rule as the data show it: active = inhibition mostly above about 36% (no sharp cut-off); inactive = mostly below about 34%.
Test: inhibition of NOD1-driven NF-kB reporter – cell-based, luminescence, uHTS, primary screen (AID 1578);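 also: HEK-293T reporter cells stimulated with the NOD1 agonist gamma-tri-DAP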
Details: NOD1-driven NF-kB luciferase reporter cells, at 4 µM, active compounds read high

Row | SMILES | inhibition
1 | CC1=CN2C(=N)/C(=C/c3ccc(Sc4ccc(Cl)cc4)o3)C(=O)N=C2S1 | 76.7% (active)
2 | O=C1NC(=S)S/C1=C\c1ccc(SCc2ccco2)o1 | -10.8%
3 | COC(=O)Cc1[nH]n(-c2nc3ccccc3s2)c(=O)c1C(C)=O | -16.2%
4 | Clc1ccc(-n2ncc3c(N4CCCC4)ncnc32)cc1 | 39.9%
5 | CCN1CCS/C1=C\C=C\C1=[N+](CC)CCS1 | 53.8% (active)
6 | COc1cccc(OC)c1C(=O)Nc1cc(C)nn1-c1nc2ccccc2[nH]1 | -24.9%
7 | O=C(CC1C(=O)N(c2ccccc2)C(=O)N1C1CCCCC1)Nc1ccccc1 (centres undefined) | 11.7%
8 | O=C(Nc1nc2ccccc2[nH]1)c1ccccc1O | 1.5%
9 | CC(c1ccccc1)n1c(N2CCNCC2)nc2c1c(=O)[nH]c(=O)n2C (centres undefined) | -36.1%
10 | Cc1cc(NC(=O)Nc2ccc(Cl)cc2)n(C)n1 | -7.2%
11 | Cc1c(C)c2ccc(OCC(=O)Nc3cccnc3)cc2oc1=O | -45.6%
12 | CC(C)(C)S(=O)(=O)/C(C#N)=N/Nc1ccc(Cl)cc1 | 4.5%
13 | O=C(NC1CCCCC1)C1CCN(c2ncccn2)CC1 | -38.7%
14 | CC1=NN2C(=N)/C(=C\c3ccc(SCc4ccccc4)o3)C(=O)N=C2S1 | 9.5%
15 | Cc1cccc(NC(=O)Cc2c(F)cccc2Cl)n1 | -46.6%
16 | O=C(NCc1ccccc1)C1CCC(CNS(=O)(=O)c2cccs2)CC1 (centres undefined) | -1.7%
17 | C/C(=N\NC(=O)c1ccc(-c2ccccc2)cc1)c1ccco1 | -46.6%
18 | O=C1CCC(=O)N1CC1CC2CCC1C2 (centres undefined) | 0.2%
19 | O=C(Nc1ccc(S(=O)(=O)N2CCCCC2)cc1)c1ccncc1 | 9.7%
20 | Cc1ccc(NC(=O)Nc2cnc3ccccc3c2)cc1 | -44.8%
21 | O=C(COC(=O)c1ccc(Cl)c([N+](=O)[O-])c1)NC1CCCC1 | 3.2%
22 | CC(C)(Oc1ccc(Cl)cc1)C(=O)Nc1ccc2oc(=O)ccc2c1 | -7.5%
23 | CCCn1nc([N+](=O)[O-])c(C(C#N)c2nc3ccccc3s2)c(Cl)c1=O (centres undefined) | 63.6%
24 | O=C(COC(=O)COc1ccccc1[N+](=O)[O-])Nc1ccccc1Br | 9.3%
25 | CCN(CC)C(=S)Sc1c(-c2ccccc2)c2cc(Cl)ccc2[nH]c1=O | 78.1% (active)
26 | CN1c2ccsc2/C(=N/Nc2ccc(F)cc2)CS1(=O)=O | -1.7%

Row | SMILES | inhibition
27 | CCOc1cc2c(cc1OC)C(c1cccc([N+](=O)[O-])c1)NCC2 (centres undefined) | -31.3%
28 | O=C1NC(=S)N/C1=C\c1cccnc1 | 33.9% (active)
29 | O=C(O)c1ccccc1C(=O)Nc1cccc([N+](=O)[O-])c1 | -0.9%
30 | CC[n+]1ccc(/C=C/c2c[nH]c3ccccc23)cc1 | 3.8%
31 | CCc1cc(-c2[nH]ncc2-c2ccc(OC)cc2)c(O)cc1O | 12.6%
32 | COc1ccccc1N1CCN(C(=O)C2CC=CCC2C(=O)O)CC1 (centres undefined) | -7.7%
33 | O=[N+]([O-])c1cc(S(=O)(=O)N2CCCC2)ccc1N/N=C1/CCCc2ccccc21 | 13.3%
34 | O=C(COn1nnc2ccc(C(F)(F)F)cc21)Nc1nnc(-c2ccccc2)o1 | 67.4% (active)
35 | Oc1ccc(/C=C/c2ccc3ccccc3n2)cc1 | 50.2% (active)
36 | COc1ccc(-c2nc3cc(C)ccn3c2NCc2ccc3c(c2)OCO3)cc1 | 48.5% (active)
37 | O=[N+]([O-])c1cc(CN2CCN(c3ccccc3)CC2)c(O)c2ncccc12 | 31.8%
38 | CCOC(=O)c1c(-c2ccccc2)csc1N1C(=O)Nc2ccccc2N1O | -27.8%
39 | COc1cc(C)c(C)cc1S(=O)(=O)n1c(C)nc2ccccc21 | -11.1%
40 | CC(=O)Oc1cc(OC(C)=O)c2c(C)cc(=O)oc2c1 | 13.6%
41 | CO/N=C(/CS(=O)c1ccc(Br)cc1)c1ccc(OC)cc1 (centres undefined) | -16%
42 | O=C(O)C(Cc1ccccc1)N1C(=O)/C(=C/c2cccs2)SC1=S (centres undefined) | 3%
43 | Cc1ccc(CNC(=O)CCS(=O)(=O)c2cc3c(cc2Cl)NC(=O)CO3)o1 | -10.7%
44 | CCC(C)C(Nc1ncnc2scc(-c3ccccc3)c12)C(=O)O (centres undefined) | -21%
45 | O=C(N/N=C/c1ccc2c(c1)OCO2)c1ccc2c(c1)OCO2 | -42.6%
46 | Cc1cccc(-n2ncc3c(N(C)Cc4ccccc4)ncnc32)c1 | 2.1%
47 | Cc1ccc(CN2C3CCCC2CC(NC(=O)c2ccc(C)cc2)C3)cc1 (centres undefined) | -21.4%
48 | O=C(CCCn1c(=S)[nH]c2cc3c(cc2c1=O)OCO3)N1CCN(c2ccccc2)CC1 | -1%
49 | Cc1ccc2c(c1)CCCN2C(=O)Nc1ccc2c(c1)OCO2 | -2.3%
50 | CCOc1cccc2c1OC1(C)CC2NC(=O)N1c1cccc(C(=O)N2CCN(c3ccccn3)CC2)c1 (centres undefined) | 76.5% (active)
51 | Cc1ccsc1/C=N/Nc1ccc(C(=O)O)cc1 | -2.3%
52 | O=C(Nc1ccc(NS(=O)(=O)c2ccccc2)cc1)c1cccnc1 | -23.8%

Row | SMILES | inhibition
53 | Cc1cccc(N2CCN(C(=O)NC3CCCCC3)CC2)c1C | -19.6%
54 | Cn1c(CCN2CCN(c3ccccn3)CC2)nc2cc(NC(=O)COc3ccc(Cl)cc3)ccc21 | 21%
55 | CCc1ccc(NC(=O)CSc2nc3cc(C(=O)OC)ccc3c(=O)n2Cc2ccco2)cc1 | -7.4%
56 | COc1cc(C(=O)Nc2sc(C)c(C)c2C(=O)O)cc(OC)c1OC | -18.1%
57 | O=C(NCCc1ccccc1)C1(S(=O)(=O)c2ccc(Cl)cc2)CC1 | 7.4%
58 | Cc1cc(/C=C2\SC(=O)N(C)C2=O)c(C)n1-c1ccc(O)cc1 | 0.7%
59 | O=c1c2ccccc2cnn1CCOc1ccccc1 | 67.1% (active)
60 | Cc1nc2ccc(F)cc2cc1C(=O)Nc1ccc(Cl)c(Cl)c1 | -34%
61 | Cc1ccc(-n2c(SCc3ccc(C#N)cc3)nnc2-c2ccccn2)cc1 | 2.2%
62 | CNc1ccc(/C=C(\C#N)c2ccccn2)cc1[N+](=O)[O-] | -34.3%
63 | O=c1oc2ccccc2cc1-c1cn(-c2ccccc2)c(=S)[nH]1 | 98.5% (active)
64 | CCc1ccc(OCC(=O)NNC(=O)c2nn(CC)c(=O)c3ccccc23)cc1 | -23.6%
65 | COc1ccc2nc(C)cc(SCC(=O)O)c2c1 | -24.8% and -30.8%
66 | CCOC(=O)c1ccc(N2C(=O)C=CC2=O)cc1 | 80.8% (active)
67 | CC(C)(C)OC(=O)N/N=C/c1cccn1-c1ccc([N+](=O)[O-])cc1 | -6.6%
68 | COc1ccc(-c2nnc(-c3cccnc3)o2)cc1OC | -21.1%
69 | COc1cccc(C2Nc3ccccc3NC3=C2C(=O)CC(C)(C)C3)c1OC (centres undefined) | -8.8%
70 | Cc1cc(O)c(C(=O)/C=C/c2ccc(Cl)cc2)c(=O)o1 | 46.1% (active)
71 | O=[N+]([O-])c1ccc(Cl)c(/C=N/n2c(COc3ccccc3)n[nH]c2=S)c1 | -22%
72 | O=C(Cn1ncc(Cl)c(Cl)c1=O)N1CCN(S(=O)(=O)c2ccc3ccccc3c2)CC1 | 48.9%
73 | O=S(=O)(NCc1ccc2c(c1)OCO2)c1c(F)cc(F)cc1Br | -29.4%
74 | COc1ccc(C(=O)Nc2cc(OC)c(Cl)cc2OC)cc1 | -33.1%
75 | O=C(CSc1ncnc2c1oc1ccccc12)NCc1ccco1 | 72.8% (active)
76 | CCc1nc(C(N)=O)c2[nH]c(=O)n(-c3ccccc3F)c2n1 | -17%
77 | O=C1C(N2CCOCC2)=C(n2nnc3ccccc32)C(=O)c2ccccc21 | 101% (active)
78 | Nc1nc(CCl)nc(Nc2ccccc2)n1 | 36.6%

Row | SMILES | inhibition
79 | Cc1cccn2c(=O)c(C=Nc3c(C)n(C)n(-c4ccccc4)c3=O)c(N3CCCC3)nc12 | -3.8%
80 | COc1ccc(/C(C)=N/NC(=O)c2ccc(NS(=O)(=O)c3cccs3)cc2)cc1 | -9.8%
81 | CCN(CC)S(=O)(=O)c1ccc(NS(=O)(=O)c2ccc(F)cc2)cc1 | 9.7%
82 | CNC(=S)Nc1cc(S(=O)(=O)Nc2cc(Cl)ccc2Cl)ccc1N1CCCC1 | 2.1%
83 | CC(c1ccon1)N(C)Cc1c(C(=O)N(C)Cc2ccccc2)nc2ccccn12 (centres undefined) | -38.7%
84 | Cc1ccc2oc(-c3ccc(NC(=O)c4cccnc4)cc3)nc2c1 | -27.5%
85 | CCCCN1CC(=O)N2Cc3[nH]c4ccccc4c3C[C@H]2C1=O | -2.4%
86 | CC(OC(=O)c1ccccc1O)C(=O)Nc1ccc(Cl)cn1 (centres undefined) | -43.7%
87 | CC1=NN(c2cccc(C(=O)O)c2)C(=O)/C1=C\C=C\c1ccco1 | -11.6%
88 | CC(C)Nc1ncnc2ccc(Br)cc12 | 87.6% (active)
89 | O=C1OCC/C1=C\c1ccc2c(c1)OCO2 | -0.1%
90 | CCOC(=O)N(NC(=O)C(O)(c1ccccc1)c1ccccc1)c1ccccc1 | -25.2%
91 | O=C(Cn1ncc(Cl)c(Cl)c1=O)N1CCN(Cc2ccccc2)CC1 | 84.9% (active)
92 | COc1ccc(Cl)cc1NC(=O)CCc1nnc2ccc(N3CCC4(CC3)OCCO4)nn12 | 10.7%
93 | COc1ccc2[nH]c(C)cc(=O)c2c1 | -7.4%
94 | CCc1cc2c(=O)n(Cc3ccccc3)c(SC3CCOC3=O)nc2s1 (centres undefined) | -29.3%
95 | O=c1c2ccccc2cnn1-c1ccc(Cl)nn1 | -19%
96 | COc1ccc(C(=O)/C=C/C(=O)N(CC(=O)NC2CCCCC2)Cc2ccc(F)cc2)c(O)c1 | 16.3%
97 | O=C(O)c1ccc(Nc2nc3ccccc3nc2NS(=O)(=O)c2cccs2)cc1 | -3.1%
98 | O=C(c1c[nH]c2ccccc12)C(Cl)c1ccccc1 (centres undefined) | 96.9% (active)
99 | Cc1ccccc1-c1cn(-c2ccccc2)c(=S)[nH]1 | -24.2%
100 | CCOC(=O)Cc1c(C)nc2c(-c3cccc(Br)c3)c[nH]n2c1=O | 69.7% (active)
101 | CCCc1nc2ccccc2c(C(=O)OCC(=O)Nc2cccc(S(=O)(=O)N3CCOCC3)c2)c1CC | 25.8%
102 | O=C(CSc1nnc(Cn2c(=O)sc3ccccc32)n1CCc1ccccc1)N1CCOCC1 | -11.3%
103 | CCOc1ccc(NC(=O)CCNS(=O)(=O)c2ccc3c(c2)oc(=O)n3C)cc1 | -14.8%
104 | C[n+]1c2n(c3ccccc31)N=C(c1ccc(-c3ccccc3)cc1)CS2 | 43.5%

— PubChem BioAssay AID1578 (Sanford-Burnham Center for Chemical Genomics, 2009)
